# Screen size: about 68,000 compounds; about 2,700 (4%) showed an effect of 50% or more. What follows is part of a selection rich in strong results, with near analogues and random picks from the rest.
# Test system: Plasmodium berghei
# Test: Screen against P. berghei liver stage (PbLuc), transformed with Luciferase, at 2uM
# Format: functional, HepG2
# Conditions: tested at 2 uM
row,SMILES,INHIBITION
1,Cn1cc(C(=O)N2CCCN(C3Cc4ccccc4C3)CC2)cn1,55.66%
2,c1cncc(-c2noc(CN3CCCC(Cn4cncn4)C3)n2)c1 (stereo not drawn),-9.22%
3,CC(Cn1cccn1)C(=O)N1CCC(Nc2cccnn2)CC1 (stereo not drawn),57.23%
4,COC(=O)N1CCC(Oc2ccc(C(=O)NCCN(C)C)cc2Cl)CC1,30.62%
5,COCCS(=O)(=O)NC(C)c1ccc(-n2nc(C)cc2C)cc1 (stereo not drawn),-25.82%
6,O=C(Nc1ccccc1)C1CN(C(=O)c2cccs2)CC12CCOCC2 (stereo not drawn),-36.65%
7,CNC(=O)CN1C(=O)CCC12CCCN(CCc1ccccc1)C2 (stereo not drawn),0.2%
8,CC(NC(=O)c1cc(-c2cccc(Cl)c2)no1)C(=O)N1CCCC1 (stereo not drawn),24.29%
9,Cc1ccc(Sc2nccn(C)c2=O)cc1,-2.44%
10,CCn1nc(C)c2nc(C(C)C)nc(N3CCC(O)CC3)c21,5.86%
11,CN(C)Cc1nnc(C2CCCN(Cc3ccc(Cl)s3)C2)n1C (stereo not drawn),7.64%
12,CSC1(CNC(=O)c2ccn(-c3ccccc3F)n2)CCOCC1,-5.41%
13,CN1CCN(c2ccc(F)cc2NC(=O)NCC[S+](C)[O-])CC1 (stereo not drawn),17.98%
14,Cc1c(C(=O)N(C)CC(F)(F)F)nnn1-c1ccccc1Cl,-20.76%
15,CC1=Nc2c(c(=O)[nH]n2C(C)C)C(c2cccs2)S1 (stereo not drawn),63.91%
16,CC(C)NC(=O)CC1[C@H]2CN(C(=O)Cc3ccccn3)C[C@@H]12 (stereo partly drawn),33.39%
17,CSCCc1ccc(NC(=O)NC(C)Cn2cncn2)cc1 (stereo not drawn),60.34%
18,Cc1cc(C(=O)Nc2cc(C3CC3)n[nH]2)c2c(C)nn(C)c2n1,40.99%
19,CN1CC(C(=O)NCc2cccnc2OCC(F)(F)F)CC1=O (stereo not drawn),9.21%
20,Cc1noc([C@@H]2C[C@H]3CN(C(=O)C4CCN(C)CC4)C[C@H]3O2)n1,33.12%
21,NC(=O)CN1CCCCC1c1nc(N)ncc1-c1cccc(F)c1 (stereo not drawn),18.64%
22,O=C(NC[C@H]1C[C@@H]2CN(C(=O)c3ccno3)C[C@@H]2O1)C1CCC1,55.52%

row,SMILES,INHIBITION
1,Cc1ccc(CCNC(=O)Nc2cc(C(F)(F)F)c[nH]c2=O)o1,-0.12%
2,CCc1cc2c(N3CCCC(c4cc(C(N)=O)[nH]n4)C3)ncnc2s1 (stereo not drawn),-126.83%
3,Cc1cc(C(=O)NCc2cccnc2OC(C)C)no1,51.19%
4,O=C(COc1cccc(Cl)c1)N1CCOCC(O)(CN2CCCC2)C1 (stereo not drawn),52.1%
5,NC(=O)C(CNC(=O)Cc1ccc(F)cc1)Cc1ccc(F)cc1 (stereo not drawn),-39.58%
6,O=C(Nc1cnn(CCN2CCOCC2)c1)c1cc(F)ccc1F,53.03%
7,O=C(c1ccc(S(=O)(=O)NC2CCC2)cc1)N1CC[C@H]2CNC[C@H]21,-13.8%
8,CCCc1nc(N2CCCC(C)C2)c2c(n1)c(C)nn2CC (stereo not drawn),15.58%
9,COc1ccc(N(C)C(=O)C2CN(C)CCO2)cc1Cl (stereo not drawn),-18.04%
10,Cc1ccc(N2CCCC(NCCCS(C)(=O)=O)C2)nn1 (stereo not drawn),-15.77%
11,CCn1nc(C)c(S(=O)(=O)Nc2cccc(C(=O)O)c2C)c1C,-4.15%
12,Cc1ccc2nc(C)cc(C(=O)NC(C)c3nnn[nH]3)c2c1 (stereo not drawn),-67.78%
13,O=C(CC1CC1)N1Cc2nccn2CC(COc2cccnc2)C1 (stereo not drawn),23.97%
14,Fc1ccc2[nH]c(C3CCCN3CCc3ccccn3)nc2c1 (stereo not drawn),-55.56%
15,CN(Cc1ccc(F)cc1)C(=O)CN1CCCC(Cn2cncn2)C1 (stereo not drawn),2.08%
16,Cc1nn(C)cc1CCC(=O)N1CCCC(n2cncn2)C1 (stereo not drawn),26.71%
17,Cn1cc(C(=O)Nc2ccc(CC(=O)NC3CC3)cc2)nn1,52.85%
18,Cc1nc(-c2ccco2)ccc1C(=O)NCCCN1CCOCC1,-48.23%
19,Cc1cccc2cc(C(=O)N3CCC(F)(F)CC3)n(C)c12,28.1%
20,O=c1c2sccc2nc2n1CCN(Cc1ccsc1)CC2,63.66%
21,CC(C)(Oc1ccc2c(c1)CCCC2=O)C(=O)NCc1ccco1,15.88%
22,FC(F)(F)Cn1ccnc1CN1CCCC1c1noc(C2CC2)n1 (stereo not drawn),-2.7%

row,SMILES,INHIBITION
1,CC(=O)N(C)Cc1ccccc1NCc1c(C)noc1C,47.68%
2,CCOc1ncnc2c1CCN(C(=O)CN(C)C)CC2,19.49%
3,CC(C)c1nc(C2CCCN2C(=O)CCn2cncn2)no1 (stereo not drawn),-15.92%
4,CCN1CCN(c2ccccc2NC(=O)N(C)C2CCSC2)CC1 (stereo not drawn),25.08%
5,NC1CCc2nc(-c3ccncc3)nc(Nc3cccc(F)c3)c2C1 (stereo not drawn),-23.54%
6,COc1ncccc1CNC(=O)c1cc(F)cc(Br)c1,58.69%
7,COc1cc(N2C[C@@H](C)[C@](O)(C3CC3)C2)ncn1,18.38%
8,COCCC(=O)N1CC[C@H]2O[C@@H](C)C[C@H]2C1,26.31%
9,CNc1cc(C2CCCN2C(=O)c2ccc3oc(=O)n(C)c3c2)ccn1 (stereo not drawn),11.71%
10,O=C(Nc1ccc(Cl)cc1C(=O)NCCN1CCOCC1)c1ccco1,60.47%
11,CC(NC(=O)COc1ccccc1I)C1CC1 (stereo not drawn),-3.87%
12,Cc1cnn(CCNCc2ccc(OCc3cccnc3)cc2)c1,88.86%
13,Cc1nccn1C1CCCN(C(=O)c2sccc2-n2cnnn2)C1 (stereo not drawn),-13.92%
14,Cc1nc(C)c(CN2CCC(N(C)Cc3nnc(C4CC4)o3)C2)s1 (stereo not drawn),37.9%
15,CCCn1nc2c(cc1=O)CN(Cc1ncc(C(C)(C)C)o1)CC2,27.85%
16,Cc1cc(C(=O)NC(CC(C)C)C(=O)Nc2cc[nH]n2)c(C)o1 (stereo not drawn),-36.72%
17,CS(=O)(=O)N[C@@H]1CN(Cc2ccccc2)C[C@@H]2CCCO[C@@H]21,14.39%
18,c1ccc(O[C@H]2COCCN(CC3CC3)C2)cc1,20.5%
19,Cc1nc(NC(=O)c2c(-n3cnnn3)sc3c2CCC3)sc1C,10.71%
20,Cc1csc(CN2CCC(C(=O)O)(n3ccc(-c4ccco4)n3)CC2)n1,-8.84%
21,CS(=O)(=O)N1CCN(c2cc(-n3cccc3)ncn2)CC1,19.08%
22,CC(=O)N1CCN(Cc2nccs2)CC2(CC(=O)N(C)C2)C1 (stereo not drawn),26.01%

row,SMILES,INHIBITION
1,N#Cc1ncn(CCC(=O)Nc2ccc(F)c(F)c2)n1,57.92%
2,CC(O)CN1CCN(C(=O)c2cnc(OC(C)C)c(Cl)c2)CC1 (stereo not drawn),19.59%
3,Brc1cnc(NCCCOCC2CCOC2)nc1 (stereo not drawn),20.3%
4,Cc1ccsc1C(=O)N1CCCN(Cc2cscn2)CC1,29.12%
5,Cn1cc(-n2cc3nc(N4CCOCC4)[nH]cc-3c2=O)cn1,13.95%
6,Cc1cnn(CC2CCCCN2CCS(C)(=O)=O)c1 (stereo not drawn),44.41%
7,CCc1cnc(CN(C)C2CCN(CCS(C)(=O)=O)C2)o1 (stereo not drawn),-29.5%
8,CC(C)C(=O)N1CCN(Cc2cnn(C)c2)CC2(CC(=O)N(C)C2)C1 (stereo not drawn),-2.69%
9,CCn1c(C2CCN(C(=O)c3ccc4cc[nH]c4c3)CC2)n[nH]c1=O,-9.71%
10,O=C(Nc1ccccn1)N(CCO)Cc1ccsc1,58.49%
11,OC(CN1CCN(CCOCC(F)(F)F)CC1)c1ccccc1 (stereo not drawn),25.35%
12,CC(C)CN1CCCn2nc(CNC(=O)Cc3cccc(O)c3)cc2C1,49.95%
13,Clc1ccc2cccnc2c1CN1CCn2c(nnc2C2CC2)C1,55.36%
14,CCSCC(C)NCc1nncn1C1CCCCC1 (stereo not drawn),37.3%
15,O=C(NCc1ccco1)[C@@H]1CC[C@@H]2[C@@H](CCN2CC2CC2)O1,22.89%
16,CCC(CNC(=O)CCn1cncn1)N1CCc2ccccc2C1 (stereo not drawn),60%
17,COCC1CN(CC2CC2)Cc2ncn(CC3CC3)c21 (stereo not drawn),-21.31%
18,Cc1c(CN2CCCC(O)C2)[nH]c2ccc(F)cc12 (stereo not drawn),-1.51%
19,CCc1nc(C2CCCN2C(=O)CCn2cncn2)no1 (stereo not drawn),7.54%
20,Cc1nnc(CN(Cc2ccc3c(c2)OCO3)C2CCC(C)CC2)o1 (stereo not drawn),-37.84%
21,CC(NC(=O)Cn1cc(-c2ccccc2)cn1)C1CC1 (stereo not drawn),35.65%
22,CN(Cc1cnn(C)c1)C(=O)C(c1ccccc1)N1CCSCC1 (stereo not drawn),0.21%

row,SMILES,INHIBITION
1,Cn1cnnc1S(=O)(=O)C1CCN(S(=O)(=O)c2ccccc2F)CC1,-8.91%
2,O=C(O)[C@@H]1CN(C(=O)c2ccc(O)cc2)C[C@H]1c1cccc(F)c1,38.65%
3,CCOc1ccccc1CCNC(=O)NCC(O)c1cccs1 (stereo not drawn),-23.79%
4,O=C(Cc1ccc(S(=O)(=O)C(F)F)cc1)N1CCC1,17.61%
5,COc1ccc(CC(=O)N2CCCC2c2nc(C)c(C)c(O)n2)cc1 (stereo not drawn),29.48%
6,O=C(NCC1CCOC1)c1cc(-c2cccc(Cl)c2)[nH]n1 (stereo not drawn),47.03%
7,O=C(c1cccnc1)N1CCOC(c2ccc(-c3cncnc3)cn2)C1 (stereo not drawn),-6.04%
8,CC(C)(C)CCN1CCN(c2snc(Cl)c2C#N)CC1,58.29%
9,CN(C)Cc1nnc2n1CCCN(C(=O)c1c[nH]cn1)C2,-51.91%
10,CC(C(=O)Nc1cccc(C(F)(F)F)c1)N(C)CCN1CCOCC1 (stereo not drawn),-18.99%
11,CN1CCC(c2cccc(NCc3nccn3C)n2)CC1,29.25%
12,O=C(CN1CCCC1)N1CCCC(CNS(=O)(=O)Cc2ccccc2)C1 (stereo not drawn),-4.77%
13,CCCS(=O)(=O)N1C[C@@H]2C[C@H](C(=O)N3CCCC3)[C@H](C1)O2,22.71%
14,Cc1nc(C)n(CC2CCCCN2CC(=O)Nc2ccncc2)n1 (stereo not drawn),51.21%
15,CC(Cn1cccn1)NC(=O)NCc1cccnc1OC1CCCC1 (stereo not drawn),39.32%
16,CC(C)N(CCNC(=O)N1CCCC(N(C)C)C1)C1CC1 (stereo not drawn),73.01%
17,CC(N(C)Cc1nc2c(cnn2C)c(=O)[nH]1)C(C)(C)C (stereo not drawn),62.46%
18,O=c1[nH]c(NC2CCCC2)nc2nccc(-c3ccsc3)c12,-18.11%
19,CC(=O)N1CCC2(CC1)CN(C(C)=O)CC21CCNC1=O (stereo not drawn),24.36%
20,CCc1n[nH]c(C2CN(C(=O)CCc3cscn3)CCO2)n1 (stereo not drawn),12.81%
